Values joined by “and” are separate entries in the source; they are usually repeats but may differ in a detail not shown here. Equal entries are not always repeated. Records with an inconclusive call do not appear. Active and inactive are the calls of the source. Unless noted, calls come from the whole dose curve; as a rule, active = well fitted curve in the direction sought with a large enough effect; inconclusive = small, poorly fitted or top-dose-only effect, or another doubt; inactive = no such curve, though single readings can be large; an effect the other way counts as inactive or inconclusive. Peptide text beside a SMILES is read from it.
Legend:
[1] = target: Glutaminase kidney isoform, mitochondrial (Homo sapiens) (UniProt O94925); assay: qHTS for Inhibitors of Glutaminase (GLS): LOPAC Validation (AID 624146); note: nearly all actives have a fitted effect of over 60% in size; note: potency is the fitted concentration of half-maximal effect
Summary of the method: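 Assay buffer: 45 mM KH2PO4 pH 8.2, 0.02% Tween-20. hKGA acts on L-glutamine (1 mM solution added); product glutamate is reported by an oxidase/peroxidase Amplex Red coupling, with fluorescence taken at baseline and 30 min.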

[2] = qHTS of Trypanosoma Brucei Inhibitors: LOPAC Validation (AID 624147); note: 0% is about no effect
Summary of the method: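 ADP (130 uM final) triggers the TbPYK reaction after compound addition; incubation is 45 min at room temperature. Kinase-Glo Plus is then added and luminescence imaged. Normalized data are fitted to concentration-effect curves.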

[3] = target: Glucagon-like peptide 1 receptor (Homo sapiens) (UniProt P43220); assay: qHTS of GLP-1 Receptor Agonists: LOPAC Validation (AID 624148);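 note: luminescence from a luciferase reporter switched on by cAMP; 0% is about no effect; higher luminescence signal means agonism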
Summary of the method: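 Agonism scored as increased luciferase luminescence driven by cAMP in HEK293 clones carrying GLP-1R. Cells settled 12 hours, received compound for 4-6 hr at 37 deg C, 5% CO2, and were read after 12 min detection reagent at RT.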

[4] = qHTS of Nrf2 Activators: LOPAC Validation (AID 624149); note: 0% is about no effect
Summary of the method: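 AREc32_Fluc cells, 1000/well in OPTI-MEM with 5% FBS, grown overnight, then exposed to compounds for 24 hr at 37 deg C, 5% CO2. ARE-driven firefly luciferase read by Steady-Glo luminescence after 30 min at RT.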

[5] = HTS Assay for Allosteric Antagonists of the Human D2 Dopamine Receptor: Hit Validation in HTRF (AID 624455);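 note: stable D1 dopamine receptor cell line scored for blocking the D1 response; % is set by controls: 0 for no effect and ±100 for the full control effect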
Summary of the method: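 Hit validation in cells stably expressing the D1 dopamine receptor, run in HTRF format. Compounds were tested for their ability to inhibit the D1-mediated response.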

[6] = S16 Schwann cell PMP22 intronic element firefly luciferase assay (AID 624032);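 note: plate controls were DMSO for no effect and PTC124 positive control mean for full effect; nearly all actives have a fitted effect of over 30% in size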
Summary of the method: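 Luciferase reporter of PMP22 intronic-element expression in stably transfected S16 rat Schwann cells, read by ONE-Glo luminescence after 24 h compound exposure at 37 C. Activity scaled between DMSO (0%) and positive-control PTC124; concentration-effect curves quality-classified.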

[7] = qHTS assay for small molecule agonists of the antioxidant response element (ARE) signaling pathway (AID 651741; active = well fitted activation curve with a large enough effect in the signal ratio; the % refers to the signal ratio; note: potency is the fitted concentration of half-maximal effect; for activation: % of control where 0% means no effect)
Summary of the method: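 Quantitative HTS in HepG2 cells stably expressing an ARE-beta-lactamase reporter; 16 h compound exposure at 37 C, followed by 2 h room-temperature incubation with LiveBLAzer B/G FRET substrate and fluorescence measurement.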

[8] = qHTS assay for small molecule activators of the nuclear factor-kappa B (NF-kB) signaling pathway (AID 651749; active = well fitted activation curve with a large enough effect in the signal ratio; the % refers to the signal ratio; note: % of control where 0% means no effect); settings: NF-kB-bla ME-180 cells, beta-lactamase FRET ratio, 16 h; stronger effect = higher value
Summary of the method: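 Readout: beta-lactamase reporter driven by an NF-kB response element, detected fluorescently as loss of FRET. Cells were the ME-180 line, treated 16 hr at 37C with pin-transferred compound.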

[9] = S16 Schwann cell PMP22 intronic element beta-lactamase assay (AID 624044; calls by dose curve;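 note: 0% = DMSO and -100% = potassium clavulanate positive control; nearly all actives have a fitted effect of over 15% in size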)
Summary of the method: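 Rat S16 Schwann cells with beta-Lac driven by a PMP22 intronic element, compound-treated 24 h at 37 °C. LiveBLAzer FRET B/G read: 460 nm normalized to potassium clavulanate vs DMSO; 535 nm FRET as viability; concentration-effect curves classified.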

[10] = qHTS assay for small molecule activators of the p53 signaling pathway (AID 651743; active = well fitted activation curve with a large enough effect in the signal ratio, not every such curve was filed as active; the % refers to the signal ratio; note: potency is the fitted concentration of half-maximal effect; for activation: % of control where 0% means no effect); settings: HCT-116 p53RE-bla, beta-lactamase FRET ratio, 16 h; activation: stronger effect = higher value
Summary of the method: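 Read-out is fluorescence intensity from the LiveBLAzer B/G FRET substrate, added for 2 hours at room temperature after HCT-116 p53RE-bla cells had been incubated with compounds for 16 hours at 37 C.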

[11] = qHTS assay for small molecule disruptors of the mitochondrial membrane potential - 1 hr assay (AID 651754; calls by dose curve; note: nearly all actives have a fitted effect of over 35% in size; note: potency is the fitted concentration of half-maximal effect)
Summary of the method: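 HepG2 cells, attached overnight, were exposed to compound for 1 hr at 37C, then stained 30 min with a potentiometric dye. Ratio of red aggregate (590nm) to green monomer (535nm) fluorescence reports membrane potential; collapse shifts signal toward green.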

[12] = qHTS assay for small molecule disruptors of the mitochondrial membrane potential - 5 hr assay (AID 651755; calls by dose curve; note: nearly all actives have a fitted effect of over 40% in size; note: potency is the fitted concentration of half-maximal effect)
Summary of the method: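 HepG2, 2,000 cells/well, overnight attach; cpd or DMSO 5 hr, 37C/5% CO2; Mito-MPS 30 min 37C; fluor 490/535 + 540/590 nm.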

[13] = target: Tumor necrosis factor (Homo sapiens) (UniProt P01375); assay: qHTS assay to identify small molecules that stimulate Tumor Necrosis Factor-alpha (TNF-alpha) secretion (AID 651757; active = well fitted curve in the direction sought with a large enough effect in the signal ratio; the % refers to the signal ratio; note: potency is the fitted concentration of half-maximal effect)
Summary of the method: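 THP-1 cells (3000/well) exposed to compounds 17 hrs at 37 C. Secreted TNF-alpha detected by HTRF with cryptate- and XL665-labeled anti-TNF-alpha antibodies after 3 hr at room temperature.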

[14] = Cytotoxicity counterscreen for NFkB agonists and antagonists (AID 624476); note: potency is the fitted concentration of half-maximal effect
[15] = qHTS Assay for Identification of Small Molecule Agonists for NFkB Signaling Pathway. (AID 624478); note: 0% is about no effect
Summary of the method: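 NFkB-bla ME-180 cells carry a beta-lactamase reporter. They received compound plus TNF alpha at 10 pM final (its EC50) for 5 h at 37 C. Reporter activity was read as 460/530 nm emission ratio after 2 h LiveBLAzer substrate loading.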

[16] = qHTS Assay for Identification of Small Molecule Antagonists for NFkB Signaling Pathway. (AID 624479; calls by dose curve;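 note: pathway stimulated with TNF alpha; % is set by controls: 0 for no effect and ±100 for the full control effect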)
[17] = Cell Proliferation Assay against the TMD8 Cell Line (AID 651645); settings: TMD8 DLBCL cell line proliferation/viability; at 46.1 µM (top of the series) unless noted;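 note: cells exposed to compound for 48 h before reading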
Summary of the method: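 Seed log-phase TMD8 cells in RPMI containing 5% FBS, add compounds at once, incubate 48 hours at 37C. Equilibrate to room temperature, add CellTiter-Glo, read luminescence after 15 minutes and express relative to DMSO and bortezomib controls.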

[18] = Cell Proliferation Assay against the TMD8 Cell Line (Caspase readout at 16 hrs) (AID 651712)
Summary of the method: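 Apoptotic response of TMD8 cells was judged from caspase 3/7 activation following a 16 hour compound incubation at 37 °C. Luminescent signal was converted to percent activity, with DMSO set as 0% and 9.2 uM final bortezomib as 100%.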

[19] = Cell Proliferation Assay against the TMD8 Cell Line (Caspase readout at 8 hrs) (AID 651713)
Summary of the method: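 TMD8 cells in RPMI plus 5% FBS were treated with compound for 8 h at 37C. Caspase 3/7 activation was read by Caspase-Glo luminescence. Percent activity was scaled from DMSO (0%) to 9.2 uM bortezomib final (100%).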

[20] = qHTS assay to identify small molecules that stimulate interleukin-8 (IL-8) secretion (AID 651758; active = well fitted activation curve with a large enough effect in the signal ratio; the % refers to the signal ratio; note: 0% is about no effect)
Summary of the method: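 Secreted IL-8 measured by TR-FRET sandwich (cryptate and XL665 antibodies) from THP-1 cells exposed to compound overnight (16 hrs, 37 C).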

Sequence of Glucagon-like peptide 1 receptor (Homo sapiens) (P43220 whole entry, looked up): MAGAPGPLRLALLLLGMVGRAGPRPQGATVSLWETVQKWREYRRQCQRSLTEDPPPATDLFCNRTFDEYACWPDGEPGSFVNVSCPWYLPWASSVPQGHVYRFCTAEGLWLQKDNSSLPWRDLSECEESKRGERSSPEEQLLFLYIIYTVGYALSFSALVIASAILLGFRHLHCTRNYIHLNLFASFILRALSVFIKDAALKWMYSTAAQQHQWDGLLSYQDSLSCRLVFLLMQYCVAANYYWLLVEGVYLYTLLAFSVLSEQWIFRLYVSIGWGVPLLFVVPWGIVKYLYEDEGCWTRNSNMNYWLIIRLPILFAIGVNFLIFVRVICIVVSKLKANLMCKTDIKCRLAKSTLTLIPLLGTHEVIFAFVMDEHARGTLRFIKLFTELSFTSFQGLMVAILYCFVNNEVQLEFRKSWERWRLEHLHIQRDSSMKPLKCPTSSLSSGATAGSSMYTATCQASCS
Sequence of Glutaminase kidney isoform, mitochondrial (Homo sapiens) (O94925 whole entry, looked up, canonical isoform): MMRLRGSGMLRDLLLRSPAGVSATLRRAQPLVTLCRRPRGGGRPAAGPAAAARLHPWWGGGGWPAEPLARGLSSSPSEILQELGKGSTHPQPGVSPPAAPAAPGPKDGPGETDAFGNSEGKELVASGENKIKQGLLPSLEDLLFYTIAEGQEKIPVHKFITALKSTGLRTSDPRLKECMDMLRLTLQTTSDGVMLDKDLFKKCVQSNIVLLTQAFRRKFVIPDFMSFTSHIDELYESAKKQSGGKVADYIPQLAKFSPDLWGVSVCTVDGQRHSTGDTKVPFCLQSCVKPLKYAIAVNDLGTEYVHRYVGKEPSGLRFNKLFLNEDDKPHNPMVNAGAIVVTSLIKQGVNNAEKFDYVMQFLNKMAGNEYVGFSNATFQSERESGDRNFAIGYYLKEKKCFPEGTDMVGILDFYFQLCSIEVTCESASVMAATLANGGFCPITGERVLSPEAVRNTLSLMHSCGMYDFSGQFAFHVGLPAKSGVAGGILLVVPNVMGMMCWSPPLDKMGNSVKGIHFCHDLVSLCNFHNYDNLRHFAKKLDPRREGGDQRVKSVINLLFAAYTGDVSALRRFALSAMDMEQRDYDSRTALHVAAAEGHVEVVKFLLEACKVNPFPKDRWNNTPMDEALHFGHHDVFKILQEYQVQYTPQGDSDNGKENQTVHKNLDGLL
Sequence of Tumor necrosis factor (Homo sapiens) (P01375 whole entry, looked up): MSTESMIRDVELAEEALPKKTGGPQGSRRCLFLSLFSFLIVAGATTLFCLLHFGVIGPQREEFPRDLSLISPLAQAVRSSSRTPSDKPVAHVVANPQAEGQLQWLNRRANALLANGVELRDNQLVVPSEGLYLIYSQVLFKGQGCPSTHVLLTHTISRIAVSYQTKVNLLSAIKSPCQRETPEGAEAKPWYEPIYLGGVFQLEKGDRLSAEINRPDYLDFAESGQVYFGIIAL

O=C(c1ccccc1)c1ccc2n1CCC2C(=O)O (stereo not given)
inactive: Potency [1] | Potency [2] | outcome [3] | outcome [4] | outcome [5]

N[C@@H](Cc1cc(I)c(Oc2cc(I)c(O)c(I)c2)c(I)c1)C(=O)O
active: Potency [7] 54.5 µM
inactive: Potency [6] | activation [8] 8.63%

NC(=NCc1ccccc1)NC(=O)c1nc(Cl)c(N)nc1N
inactive: Potency [1] | Potency [2] | outcome [3] | outcome [4] | outcome [5]

CCOC(=O)c1c(C)n(C)c2ccc(O)cc12
inactive: Potency [9]

CC1(C)NC(=O)N(c2ccc([N+](=O)[O-])c(C(F)(F)F)c2)C1=O
active: Potency [7] 54.5 µM
inactive: Potency [1] | Potency [2] | outcome [3] | outcome [4] | outcome [5] | activation [10] 15.1%

CN(C)c1ccc2nc3ccc(=[N+](C)C)cc-3sc2c1
active: Potency [10] 20 µM | Potency [11] 3.76 µM | Potency [12] 5.31 µM | Potency [13] 10.6 µM
inactive: Potency [6]

COc1ccccc1N1CCN(CCN(C(=O)C2CCCCC2)c2ccccn2)CC1
inactive: Potency [1] | Potency [2] | outcome [3] | outcome [4] | outcome [5]

Cc1c(OCC(F)(F)F)ccnc1CS(=O)c1nc2ccccc2[nH]1 (stereo not given)
inactive: Potency [2] | outcome [3] | outcome [4] | outcome [5]

O=C(O)c1cccnc1Nc1cccc(C(F)(F)F)c1
inactive: Potency [1] | Potency [2] | outcome [3] | outcome [4] | outcome [5]

CCOC(=O)C(C)Oc1cccc2c(=O)n(CC(=O)Nc3ccc4c(c3)OCCO4)ccc12 (stereo not given)
inactive: Potency [1] | Potency [2] | outcome [3] | outcome [4] | outcome [5] | Potency [14] | outcome [15] | Potency [16] | Potency [18] | Potency [19]
109%: viability (% of control) [17]

O=C1c2ccccc2-c2n[nH]c3cccc1c23
inactive: Potency [1] | Potency [2] | outcome [3] | outcome [4] | outcome [5]

COc1cc2nc(N3CCN(C(=O)C4CCCO4)CC3)nc(N)c2cc1OC (stereo not given)
inactive: Potency [1] | Potency [2] | outcome [3] | outcome [4] | outcome [5]

O=C1c2c(O)cc(O)cc2OC(c2ccc(O)c(O)c2)C1O (stereo not given)
inactive: Potency [2] | outcome [3] | outcome [4] | outcome [5]
active: Potency [1] 0.708 µM

O=c1ccc2ccc(O)c(O)c2o1
inactive: Potency [2] | outcome [3] | outcome [4] | outcome [5]

NS(=O)(=O)c1cc(C(=O)O)c(NCc2ccco2)cc1Cl
inactive: Potency [7] | activation [8] -1.24% and -2.58% | Potency [11] | Potency [12] | Potency [13]

CCN(CCO)CCCC(C)Nc1ccnc2cc(Cl)ccc12 (stereo not given)
inactive: Potency [14] | outcome [15] | Potency [16] | Potency [18] | Potency [19]
114%: viability (% of control) [17]

CCc1nc(N)nc(N)c1-c1ccc(Cl)cc1
inactive: Potency [13] | outcome [20]

COC(=O)[C@H](Cc1ccccc1)NC(=O)[C@@H](N)CC(=O)O (H-Asp-Phe-OMe)
inactive: Potency [7] | activation [10] 0.335% and -1.33% | activation [8] -1.39% and -0.748% | Potency [13] | outcome [20]

NNc1nncc2ccccc12
inactive: Potency [2] | outcome [3] | outcome [4] | outcome [5]

COc1cc(Nc2c(C#N)cnc3cc(OCCCN4CCN(C)CC4)c(OC)cc23)c(Cl)cc1Cl
4.66%: viability (% of control) [17]
inactive: outcome [15] | Potency [18]

Nc1nc(Cl)nc2c1ncn2[C@H]1C[C@H](O)[C@@H](CO)O1
-0.421% [at 92.2 µM]: viability (% of control) [17]
active: Potency [14] 27 µM | Potency [10] 0.501 µM
inactive: outcome [15] | Potency [16] | Potency [18] | activation [8] 0.321%

CCCCC(CC)COC(=O)C(C#N)=C(c1ccccc1)c1ccccc1 (stereo not given)
inactive: activation [10] -3.23% | activation [8] 0.0169% | Potency [13]

Cc1cc(O)c2c(c1)C(=O)c1cc(O)cc(O)c1C2=O
inactive: outcome [3] | outcome [4] | outcome [5] | activation [8] 0.85% and -1.63%

CC1(C)C(=O)N(CCN2CCC(C(=O)c3ccc(F)cc3)CC2)c2ccccc21
inactive: Potency [2] | outcome [3] | outcome [4] | outcome [5]

c1ccc2[nH]c(-c3cscn3)nc2c1
inactive: Potency [7] | activation [8] -1.73% and -1.48% | Potency [13]

O=c1c(O)c(-c2ccc(O)cc2O)oc2cc(O)cc(O)c12
inactive: Potency [2] | outcome [3] | outcome [4] | outcome [5] | activation [10] -1.48%

Cc1cccc(C#Cc2ccccc2)n1
116%: viability (% of control) [17]
inactive: Potency [2] | outcome [3] | outcome [5] | Potency [14] | outcome [15] | Potency [16] | Potency [18]

S=c1nc[nH]c2nc[nH]c12
39.5% [at 92.2 µM]: viability (% of control) [17]
inactive: outcome [15] | Potency [16] | Potency [18] | Potency [19]

CCOC(=O)C1=C(O)C(=O)N(Cc2ccccc2)C1
inactive: Potency [14] | outcome [15] | Potency [16] | Potency [18] | Potency [19]
104%: viability (% of control) [17]
